Bioassay records deposited in PubChem by Broad Institute.
EWS-Fli inh: blocks EWS/Fli oncoprotein-driven transcription. A673 NR0B1-luciferase reporter, viability-normalised. AID 651661. inhibition, % at 12.6 µM. 350,000 compounds, 0.67% hits;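 active = mean inhibition of at least 50% after viability correction, with every replicate also passing that limit; inconclusive = mean reaches 50% but only one of two replicates passes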;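 note: firefly luciferase signal divided by Alamar Blue viability fluorescence both relative to DMSO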
LMP1 NFkB inh: inhibitors of Epstein-Barr LMP1-induced NF-kappaB reporter | LMP1-induced NF-kappaB luciferase reporter cells, luminescence | inhibition, % at 12.5 µM | 350,000 compounds, 0.69% hits | AID 504558; in the data active = inhibition above about 41%; inconclusive = no clear call, values can overlap the other calls;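 note: 0% = neutral control wells and 100% = reference inhibitor control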
LGR2 inh: blocks bursicon-induced cAMP signaling via Drosophila LGR2; HEK293 LGR2, CRE-luciferase, bursicon-stimulated, 4 h; inhibition, % at 9.99 µM; 380,000 compounds, 0.35% hits;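 active = drop in luminescence signal, shown as inhibition above about 50% in the replicate tests, limit read from the data, passing the limit was not always enough; inconclusive = probably only some replicates passing the limit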;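 note: agonist challenge used bursicon conditioned medium at about half maximal strength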
TRPM1 prom inh: reduces MITF-dependent TRPM1 promoter luciferase signal | SK-MEL-5 TRPM1 promoter luciferase, 24 h | inhibition, % at 12.5 µM | 330,000 compounds, 0.83% hits | AID 488899;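 active = mean inhibition across replicates of 60% or more, whatever share of single replicates reaches that level; inconclusive = some that reach 60%, reason not given; inactive = mean inhibition across replicates below 60%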
PAX8 reporter: inhibitors of PAX8 transcriptional activity in RMG-I cells; RMG-I TPO-luciferase reporter, SteadyGlo, 24 h; inhibition, % at 12.6 µM; 360,000 compounds, 1.2% hits;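 active = mean replicate inhibition at least 60% with every replicate also reaching 60%; inconclusive = only one of the two criteria is met; inactive = mean below 60% and not all replicates reaching 60%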;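 note: luciferase light reporting Pax8 driven TPO promoter activity; plate controls were median of neutral control wells for no effect and mitoxantrone controls for full effect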
Shn3 inh set2: inhibitors of Schnurri-3 3'UTR reporter in osteoblasts; Clone20 osteoblast Shn3 3'UTR firefly luciferase, 24 h; inhibition, % at 12.5 µM; 360,000 compounds, 0.52% hits; AID 588674;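 active = mean inhibition of at least 75% with every replicate also reaching 75%; inconclusive = mean inhibition at least 75% but some replicate below; inactive = mean inhibition below 75%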;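 note: 0% = median of neutral control wells and 100% = pilot-screen positive control compound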
An asterisk follows results filed as active; ? = inconclusive; nt = no result shown. Shown are actives, neighbours in structure and some others; about 2.2% of the full set was active somewhere.

SMILES | EWS-Fli inh | LMP1 NFkB inh | LGR2 inh | TRPM1 prom inh | PAX8 reporter | Shn3 inh set2
COc1ccc(CN(C)C[C@H]2OCCCC[C@@H](C)Oc3ccc(NC(=O)Nc4ccc(C(F)(F)F)cc4)cc3C(=O)N([C@@H](C)CO)C[C@H]2C)cc1 | 69.2* | nt | nt | nt | ? | nt
CC(C)C[C@H](NC(=O)c1nc[nH]c1C(=O)NCC(=O)OC(C)(C)C)C(=O)OC(C)(C)C | 3.2 | 10.5 | nt | -2.0 | 9.0 | 3.3
COc1ccc(-n2c(-c3ccc(Br)cc3)c[n+]3c2CCC3)cc1 | 23.4 | 25.6 | -24.9 | 57.0 | 80.1* | 69.7
O=C(C[C@H]1C=C[C@@H](NC(=O)CN2CCOCC2)[C@@H](CO)O1)NCc1cccc(F)c1 | 3.1 | nt | -22.0 | nt | 6.7 | nt
CC(=O)Nc1cccc(-c2ccnc3c2CC(C)(C(=O)NCc2ccc(F)c(F)c2)O3)c1 (configuration not stated) | 58.0* | nt | -22.0 | nt | 15.7 | 6.3
CC1CCN(c2c(NCc3ccc(C(=O)N4CCc5ccccc54)cc3)c(=O)c2=O)CC1 | 53.3* | 15.4 | nt | 49.5 | 23.0 | 12.2
COc1cccc(-c2cc(NC=O)c3ncc(-c4ccc(OC)c(OC)c4)n3c2)c1 | 25.7 | nt | -35.5 | nt | 16.9 | 13.8
C[C@@H]1CN([C@@H](C)CO)C(=O)Cc2cc(NC(=O)Nc3ccc(C(F)(F)F)cc3)ccc2O[C@@H]1CN(C)S(=O)(=O)c1ccc(Cl)cc1 | 18.2 | -11.6 | -28.0 | 47.1 | 95.8* | 34.7
C[C@@H]1CN([C@H](C)CO)C(=O)c2cc(NC(=O)Nc3ccc4c(c3)OCO4)ccc2O[C@H]1CN(C)C(=O)Nc1ccc(C(F)(F)F)cc1 | -42.2 | nt | 20.1 | nt | 65.4* | nt
CNC(=O)C[C@H]1CC[C@@H]2[C@H](COc3ccc(NC(=O)Nc4cccc(C)c4)cc3C(=O)N2C)O1 | -19.6 | nt | 0.6 | nt | 5.9 | nt
C[C@@H]1CCCCO[C@H](CN(C)C(=O)Nc2cccc3ccccc23)[C@@H](C)CN([C@@H](C)CO)C(=O)c2cc(NS(=O)(=O)c3ccccc3)ccc2O1 | -3.9 | nt | 11.9 | nt | 28.2 | nt
O=C1c2ccccc2C(=O)N1CCN1CCCCC1 | nt | -0.3 | -30.3 | -1.4 | nt | -2.2
COc1ccc(S(=O)(=O)Nc2ccc3c(c2)C(=O)N([C@H](C)CO)C[C@@H](C)[C@H](CN(C)C(=O)CCC(F)(F)F)OCCCC[C@@H](C)O3)cc1 | 3.9 | nt | 7.7 | nt | 29.5 | nt
C[C@H](O)C#Cc1cnc2c(c1)C(=O)N([C@@H](C)CO)C[C@@H](C)[C@H](CN(C)C(=O)c1ccc(F)cc1)O2 | -3.4 | nt | 25.5 | nt | nt | nt
COC(=O)C[C@H]1CC[C@@H]2[C@@H](COc3ccc(NC(=O)Nc4cccc(Cl)c4)cc3C(=O)N2C)O1 | -8.9 | nt | 31.3 | nt | -2.1 | nt
CC(=O)Nc1ccc(-c2ccnc3c2CC(C)(C(=O)NCc2ccco2)O3)cc1 (configuration not stated) | 54.1* | nt | 10.2 | nt | 39.9 | 33.8
O=C(CSc1nnc(-c2ccc(Cl)cc2Cl)n1C1CCCCC1)N1CCCC1 | nt | 1.3 | nt | 4.2 | nt | 92.2*
Cc1ccc(NS(=O)(=O)c2cccc(C(=O)NC3CCN(Cc4ccccc4)CC3)c2)cc1 | 8.2 | 23.4 | 15.6 | 24.9 | 22.8 | 44.8
CCNC(=O)[C@@H]1[C@@H](CO)[C@@H]2Cn3c(ccc(-c4ccccc4)c3=O)[C@H]1N2C(=O)CC1CC1 | -1.7 | nt | 9.8 | nt | nt | nt
O=C1CCC(C(=O)N2CCCCCC2)CN1CCc1ccc(Cl)cc1 (configuration not stated) | nt | 68.8* | 14.9 | 0.2 | -6.1 | 0.6
CCCC(=O)NC(c1ccccc1OC)c1ccc2cccnc2c1O (configuration not stated) | nt | 70.6* | nt | 80.6* | nt | 87.8*
O=C(Oc1c(Cl)cc(Cl)c2cccnc12)c1cccs1 | nt | 8.1 | nt | 13.2 | 52.3 | 18.2
COc1ccc(NC(=O)Nc2ccc3c(c2)C(=O)N([C@@H](C)CO)C[C@@H](C)[C@@H](CN(C)C(=O)Nc2ccc4c(c2)OCO4)O3)cc1 | -11.6 | nt | -5.6 | nt | 4.0 | nt
C[C@@H]1CCCCO[C@H](CN(C)S(C)(=O)=O)[C@@H](C)CN([C@H](C)CO)C(=O)c2cc(NC(=O)Nc3cccc4ccccc34)ccc2O1 | 0.0 | nt | -6.5 | nt | -22.9 | nt
COc1ccc(-n2c(-c3ccc(Br)cc3)c[n+]3c2SC(C)C3)cc1 (configuration not stated) | 24.6 | 3.7 | 2.2 | 51.1 | 73.7* | 52.5
SMILES | EWS-Fli inh | LMP1 NFkB inh | LGR2 inh | TRPM1 prom inh | PAX8 reporter | Shn3 inh set2
Cn1cnc([N+](=O)[O-])c1S(=O)(=O)Oc1ccccc1 | 25.7 | -12.3 | 17.0 | 37.4 | 89.8* | 94.6*
COc1cc(-c2cc(=O)c3ccc(O)cc3o2)cc(OC)c1OC | 5.7 | nt | 9.2 | nt | nt | -19.9
Cc1noc(C)c1NC(=O)Nc1ccc2c(c1)C(=O)N([C@H](C)CO)C[C@@H](C)[C@H](CN(C)C(=O)Nc1ccccc1)O2 | -5.1 | nt | 7.5 | nt | nt | nt
C[C@H](CO)N1C[C@H](C)[C@H](CN(C)C(=O)Nc2ccc(C(F)(F)F)cc2)OCCCC[C@H](C)Oc2ccc(NS(=O)(=O)c3cccs3)cc2C1=O | 8.5 | nt | -22.5 | nt | 65.7* | nt
COCC(=O)N1CC(=O)N2[C@@H](CO)[C@H](c3ccc(C#CC(C)C)cc3)[C@@H]2C1 | -2.1 | nt | 4.8 | nt | -12.5 | nt
COc1ccc(/C=C/c2nc3ccccc3n2C)cc1 | 80.7* | 53.7* | 96.1* | 35.6 | 88.2* | 73.4
C[C@H](CO)N1C[C@H](C)[C@H](CN(C)S(=O)(=O)c2ccc(Cl)cc2)Oc2ccc(NC(=O)C3CC3)cc2CC1=O | 2.1 | nt | -2.3 | nt | 39.7 | nt
C[C@@H]1CN([C@@H](C)CO)S(=O)(=O)c2ccc(C#Cc3ccccn3)cc2O[C@H]1CN(C)Cc1ccccc1 | 18.1 | nt | 20.1 | nt | nt | nt
C[C@@H]1CCCCO[C@H](CN(C)CC2CCCCC2)[C@H](C)CN([C@H](C)CO)C(=O)c2cc(NS(=O)(=O)c3ccccc3)ccc2O1 | -8.9 | nt | ? | nt | 92.3* | nt
COC(=O)C[C@@H]1C[C@@H]2c3cc(NS(=O)(=O)c4ccc(OC)cc4)ccc3O[C@@H]2[C@@H](CO)O1 | 4.0 | nt | 15.4 | nt | 6.1 | nt
C=C(C(=O)c1ccccc1)C(CC(=O)c1ccccc1)c1ccccc1 (configuration not stated) | nt | 68.9* | ? | 47.7 | 102.4* | 88.7*
COc1ccc(-c2cc3nc(NCc4ccc(N(C)C)cc4)n(C)c(=O)c3s2)cc1OC | 8.9 | nt | 74.2* | nt | 5.9 | -9.9
CC(C)c1onc(C(=O)N2CCN(C(c3ccccc3)c3ccccc3)CC2)c1[N+](=O)[O-] | 64.3* | -6.4 | 5.3 | 0.1 | 83.8* | 5.7
O=C(C[C@@H]1CC[C@H](NC(=O)c2cccnc2)[C@H](CO)O1)NCc1ccncn1 | 6.3 | nt | 11.3 | nt | 3.8 | nt
